According to PubChem BioAssay (NCATS):
Results filed as inconclusive are left out. A call without a number means that no potency is given here. Calls of active or inactive are those of the source. The call rests on the fitted dose curve; in most records, active means well fitted curve in the direction sought with a large enough effect; inconclusive means small, poorly fitted or top-dose-only effect, or another doubt; inactive means no such curve, though single readings can be large; an effect the other way counts as inactive or inconclusive.

Each molecule was assayed against Aldehyde dehydrogenase, mitochondrial (Homo sapiens) (UniProt P05091) (assay: qHTS for Inhibitors of the Aldehyde Dehydrogenase Family (ALDH2) Primary screen (AID 2061308; further: nearly all actives have a fitted effect of over 55% in size)). Conditions: ALDH2 enzyme inhibition qHTS, 1536-well; series mostly up to 56 µM.
For `O=C(c1ccc2c(c1)ncn2-c1cccc(C(F)(F)F)c1)N1CCCCC1`, the Potency was “inactive”.
`CC[C@@H]1C[C@]1(NC(=O)[C@@H]1C[C@@H]2CN1C(=O)[C@H](C(C)(C)C)NC(=O)OCC(C)(C)CCCCc1cccc3c1CN(C3)C(=O)O2)C(=O)NS(=O)(=O)C1CC1` was tested, and the Potency was “inactive”.
For `Cn1cnc(S(=O)(=O)Nc2cnccc2C(=O)Nc2nc(-c3ccccc3)cs2)c1`, the Potency was “inactive”.
For `Nc1cc(-c2nc(Nc3ccc(F)c(F)c3)c3ccccc3n2)ccn1`, the Potency was “inactive”.
With `CC(C)c1ccccc1-c1ncc(F)c(NCc2ccc(-c3cccnc3)s2)n1` the Potency was “inactive”.
With `CCOC(=O)c1cccc(-n2cnc(/C=C3\NC(=O)N(CC(=O)OC(C)(C)C)C3=O)c2)c1` the Potency was “inactive”.
For `COc1ccc(NC(=O)c2cnn3c(C)cc(C)nc23)cc1`, the Potency was “inactive”.
For `Cc1ccc(-c2ccnn(CC(=O)N(C)C(C)c3ccco3)c2=O)cc1` (stereo not given), the Potency was “inactive”.
With `Cc1cccc([S+](=O)([O-])NC2CCN(C#N)CC2)c1` the Potency was “inactive”.
For `COc1cc(NS(=O)(=O)c2ccc(C)cc2)c(C(=O)Nc2nc(-c3ccccc3)cs2)cc1OC`, the Potency was “inactive”.
`COc1cccc(C2=Nn3c(nnc3-c3cccc(OC)c3)SC2)c1` was tested, and the Potency was “inactive”.
With `COc1ccc(-c2nnc(NC(=O)Nc3ccc4ccccc4c3)s2)cc1OC` the Potency was “inactive”.
For `Cc1cc2c(s1)c1cnn(Cc3c(F)ccc(F)c3F)c(=O)c1n2C`, the Potency was “inactive”.
With `COc1ccc2nc(-c3ccc(Cl)cc3)sc2c1` the Potency was “inactive”.
For `COc1ccc2ncnc(NCC3CCCO3)c2c1-c1ccc2c(c1)OCO2` (stereo not given), the Potency was “inactive”.
With `Clc1ccccc1-c1ccc2ncnc(NCc3cccnc3)c2c1` the Potency was “inactive”.
For `Cc1cc(Nc2nc(-c3ccccc3)nc3ccccc23)n[nH]1`, the Potency was “inactive”.
With `CC(C)C1=CC2=CCC3[C@](C)(CCC[C@@]3(C)C(=O)O)C2CC1O` (stereo not given in full) the Potency was “inactive”.
In the case of `Cc1cc2c(cc1C1(c3ccc(C(=O)O)cc3)CC1)C(C)(C)CCC2(C)C`, the Potency is reported as “inactive”.
`COc1ccc(C(=O)O)cc1COc1ccc(NC(C)=O)cc1` was tested, and the Potency was “inactive”.
`CN(Cc1cncn1C)c1ncnc2ccc(-c3ccc4c(c3)OCO4)cc12` was tested, and the Potency was “inactive”.
In the case of `Cc1cc(C)c(S(=O)(=O)Nc2cccc3cccnc23)c(C)c1`, the Potency is reported as “inactive”.
In the case of `O=C(OCC#CCSc1nnc(-c2ccc(Cl)cc2)o1)c1ccc(F)cc1`, the Potency is reported as “inactive”.
In the case of `Fc1ccc(-c2nc(-c3c(F)cccc3F)[nH]c2-c2ccncc2)cc1`, the Potency is reported as “inactive”.
In the case of `O=C1CCCC2=C1C(c1[nH]ncc1Cl)NC(=NCc1ccccc1)N2` (stereo not given), the Potency is reported as “inactive”.
In the case of `Cc1ccc(S(=O)(=O)Nc2cccnc2C(=O)Nc2nc(-c3ccccc3)cs2)cc1`, the Potency is reported as “inactive”.
With `O=C1c2ccccc2C(=O)N1c1ccncc1` the Potency was “inactive”.
With `NC(=O)C1CCN(c2nccc(Cl)n2)CC1` the Potency was “inactive”.
For `Cc1ccc(CNc2nc(-c3ccccc3C(F)(F)F)nc3ccccc23)cc1`, the Potency was “inactive”.
For `CC1(C)CC(C(=O)Nc2ccc([S+](=O)([O-])Nc3nccs3)cc2)C1`, the Potency was “inactive”.
For `CC(=O)N1CCc2cc(S(=O)(=O)N3CCN(S(=O)(=O)c4c(F)cccc4F)CC3)ccc21`, the Potency was “inactive”.
In the case of `O=C1CCc2cc(S(=O)(=O)Nc3cccc(Oc4ccccc4)c3)ccc2N1`, the Potency is reported as “inactive”.
For `C[C@@H]1CN(S(=O)(=O)c2ccc3c(c2)OCCO3)CCN1S(=O)(=O)c1c(F)cccc1F`, the Potency was “inactive”.
`O=C(c1cc2sccc2n1Cc1ccccc1)N(CCc1ccc(O)c(O)c1)Cc1ccccc1` was tested, and the Potency was “inactive”.
For `O=S(=O)(NC1CCN(S(=O)(=O)c2c(F)cccc2F)C1)c1ccc2c(c1)OCCO2` (stereo not given), the Potency was “inactive”.
With `CC(C)CN1CC2=C(C1=O)C(c1ccccc1Cl)N=C(Nc1nc3ccccc3o1)N2` (stereo not given) the Potency was “inactive”.
`O=C(OCC#CCSc1nnc(-c2cccs2)o1)c1ccc(F)cc1` was tested, and the Potency was “inactive”.
`COc1ccc(-c2nnc3n2N=C(c2cccc(OC)c2)CS3)cc1` was tested, and the Potency was “inactive”.
With `CCOc1ccc(C(=O)Nc2ccc(-c3nc4ccccc4o3)cc2)cc1[N+](=O)[O-]` the Potency was “inactive”.
For `C=C1C(=O)O[C@@H]2/C=C(/C)[C@@H](OC(C)=O)C/C=C(\C)C[C@@H](OC(=O)/C(=C/CO)CO)[C@@H]12`, the Potency was “inactive”.

What follows are molecules tested against Retinaldehyde dehydrogenase 3 (Homo sapiens) (UniProt P47895) (assay: qHTS for Inhibitors of the Aldehyde Dehydrogenase Family (ALDH1A3) Primary screen (AID 2061315)). Conditions: ALDH inhibition qHTS; series mostly up to 56 µM.
With `O=C(c1ccc2c(c1)ncn2-c1cccc(C(F)(F)F)c1)N1CCCCC1` the Potency was “inactive”.
In the case of `CC[C@@H]1C[C@]1(NC(=O)[C@@H]1C[C@@H]2CN1C(=O)[C@H](C(C)(C)C)NC(=O)OCC(C)(C)CCCCc1cccc3c1CN(C3)C(=O)O2)C(=O)NS(=O)(=O)C1CC1`, the Potency is reported as “inactive”.
For `Cn1cnc(S(=O)(=O)Nc2cnccc2C(=O)Nc2nc(-c3ccccc3)cs2)c1`, the Potency was “inactive”.
`Nc1cc(-c2nc(Nc3ccc(F)c(F)c3)c3ccccc3n2)ccn1` was tested, and the Potency was “inactive”.
For `CC(C)c1ccccc1-c1ncc(F)c(NCc2ccc(-c3cccnc3)s2)n1`, the Potency was “inactive”.
With `CCOC(=O)c1cccc(-n2cnc(/C=C3\NC(=O)N(CC(=O)OC(C)(C)C)C3=O)c2)c1` the Potency was “inactive”.
In the case of `COc1ccc(NC(=O)c2cnn3c(C)cc(C)nc23)cc1`, the Potency is reported as “inactive”.
For `Cc1ccc(-c2ccnn(CC(=O)N(C)C(C)c3ccco3)c2=O)cc1` (stereo not given), the Potency was “inactive”.
In the case of `Cc1cccc([S+](=O)([O-])NC2CCN(C#N)CC2)c1`, the Potency is reported as “inactive”.
`COc1cc(NS(=O)(=O)c2ccc(C)cc2)c(C(=O)Nc2nc(-c3ccccc3)cs2)cc1OC` was tested, and the Potency was “inactive”.
With `COc1cccc(C2=Nn3c(nnc3-c3cccc(OC)c3)SC2)c1` the Potency was “inactive”.
In the case of `COc1ccc(-c2nnc(NC(=O)Nc3ccc4ccccc4c3)s2)cc1OC`, the Potency is reported as “inactive”.
In the case of `Cc1cc2c(s1)c1cnn(Cc3c(F)ccc(F)c3F)c(=O)c1n2C`, the Potency is reported as “inactive”.
With `COc1ccc2nc(-c3ccc(Cl)cc3)sc2c1` the Potency was “inactive”.
`COc1ccc2ncnc(NCC3CCCO3)c2c1-c1ccc2c(c1)OCO2` (stereo not given) was tested, and the Potency was “inactive”.
For `Clc1ccccc1-c1ccc2ncnc(NCc3cccnc3)c2c1`, the Potency was “inactive”.
With `Cc1cc(Nc2nc(-c3ccccc3)nc3ccccc23)n[nH]1` the Potency was “inactive”.
`CC(C)C1=CC2=CCC3[C@](C)(CCC[C@@]3(C)C(=O)O)C2CC1O` (stereo not given in full) was tested, and the Potency was “inactive”.
For `Cc1cc2c(cc1C1(c3ccc(C(=O)O)cc3)CC1)C(C)(C)CCC2(C)C`, the Potency was “inactive”.
With `COc1ccc(C(=O)O)cc1COc1ccc(NC(C)=O)cc1` the Potency was “inactive”.
`CN(Cc1cncn1C)c1ncnc2ccc(-c3ccc4c(c3)OCO4)cc12` was tested, and the Potency was “inactive”.
For `Cc1cc(C)c(S(=O)(=O)Nc2cccc3cccnc23)c(C)c1`, the Potency was “inactive”.
For `O=C(OCC#CCSc1nnc(-c2ccc(Cl)cc2)o1)c1ccc(F)cc1`, the Potency was “inactive”.
In the case of `Fc1ccc(-c2nc(-c3c(F)cccc3F)[nH]c2-c2ccncc2)cc1`, the Potency is reported as “inactive”.
With `O=C1CCCC2=C1C(c1[nH]ncc1Cl)NC(=NCc1ccccc1)N2` (stereo not given) the Potency was “inactive”.
In the case of `Cc1ccc(S(=O)(=O)Nc2cccnc2C(=O)Nc2nc(-c3ccccc3)cs2)cc1`, the Potency is reported as “inactive”.
For `O=C1c2ccccc2C(=O)N1c1ccncc1`, the Potency was “inactive”.
For `NC(=O)C1CCN(c2nccc(Cl)n2)CC1`, the Potency was “inactive”.
With `Cc1ccc(CNc2nc(-c3ccccc3C(F)(F)F)nc3ccccc23)cc1` the Potency was “inactive”.
With `CC1(C)CC(C(=O)Nc2ccc([S+](=O)([O-])Nc3nccs3)cc2)C1` the Potency was “inactive”.
With `CC(=O)N1CCc2cc(S(=O)(=O)N3CCN(S(=O)(=O)c4c(F)cccc4F)CC3)ccc21` the Potency was “inactive”.
For `O=C1CCc2cc(S(=O)(=O)Nc3cccc(Oc4ccccc4)c3)ccc2N1`, the Potency was “inactive”.
For `C[C@@H]1CN(S(=O)(=O)c2ccc3c(c2)OCCO3)CCN1S(=O)(=O)c1c(F)cccc1F`, the Potency was “inactive”.
With `O=C(c1cc2sccc2n1Cc1ccccc1)N(CCc1ccc(O)c(O)c1)Cc1ccccc1` the Potency was “inactive”.
With `O=S(=O)(NC1CCN(S(=O)(=O)c2c(F)cccc2F)C1)c1ccc2c(c1)OCCO2` (stereo not given) the Potency was “inactive”.
In the case of `CC(C)CN1CC2=C(C1=O)C(c1ccccc1Cl)N=C(Nc1nc3ccccc3o1)N2` (stereo not given), the Potency is reported as “inactive”.
`O=C(OCC#CCSc1nnc(-c2cccs2)o1)c1ccc(F)cc1` was tested, and the Potency was “inactive”.
`COc1ccc(-c2nnc3n2N=C(c2cccc(OC)c2)CS3)cc1` was tested, and the Potency was “inactive”.
In the case of `CCOc1ccc(C(=O)Nc2ccc(-c3nc4ccccc4o3)cc2)cc1[N+](=O)[O-]`, the Potency is reported as “inactive”.
With `C=C1C(=O)O[C@@H]2/C=C(/C)[C@@H](OC(C)=O)C/C=C(\C)C[C@@H](OC(=O)/C(=C/CO)CO)[C@@H]12` the Potency was “inactive”.
